Dicer inh = blocks human Dicer maturation of pre-miR-21. cat-ELCCA pre-miR-21 Dicer processing, chemiluminescence; hits give high values. z-score at 25 µM. hit rate 6% among 47,000; in the data active = z-score above about 3, passing the limit was not always enough;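 note: higher signal means more uncleaved substrate so more Dicer inhibition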
Hits are given with their value; - = inactive. Only a selection was taken, and hits are over-represented in it overall.

SMILES	Dicer inh
CCOc1ccc(S(=O)(=O)Nc2ccccn2)c(C)c1C	-
CCOC(=O)c1c(C)n(C)c2ccc(O)cc12	-
Cc1ccccc1C1CC(=O)c2c(ccc3ccccc23)N1 (configuration not stated)	-
COc1cccc(-c2nnc(SCc3ccccc3C)o2)c1	-
O=C1c2ccccc2NC(c2ccc(Br)cc2)N1c1ccc(F)cc1 (configuration not stated)	-
CCOC(=O)Cc1n[nH]c(=O)[nH]c1=O	-
O=C(COc1ccccc1)NC1CCSC1=O (configuration not stated)	3.4
C=CCNc1nc(-c2ccc(O)c(OC)c2)cs1	-
CCC(c1ccccc1)c1nnc(N)s1 (configuration not stated)	4.2
CCSc1ccsc1C1C(C#N)=C(N)N(c2cccnc2)C2=C1C(=O)CC(c1ccccc1)C2 (configuration not stated)	-
O=[N+]([O-])c1ccc(Oc2c(Cl)cc(S(=O)(=O)N3CCCCC3)cc2Cl)cc1	-
O=C(CSc1ccc(Cl)cc1)Nc1ccc(F)cc1	-
O=c1cc(CSc2ccc(Cl)cc2)nc2nc[nH]n12	4.4
Cc1ccc(C2CC(C(F)(F)F)n3nc(C(=O)NC(C)C)cc3N2)cc1 (configuration not stated)	-
Cc1ccc(O)c(C2=NN3C(C2)c2cc(Br)ccc2OC3c2cccnc2)c1 (configuration not stated)	-
CC(C)(C)OC(=O)C1C(=O)CC(C)(O)C(C(=O)OC(C)(C)C)C1c1ccc(Cl)cc1 (configuration not stated)	-
Cc1cc(NCc2ccc3c(c2)OCO3)ccc1Br	3.81
CCOC(=O)N/N=C(\C)c1ccccc1O	-
Cn1c2c(c(=O)[nH]c1=O)C(c1ccc(F)cc1)C1=C(N2)c2ccccc2C1=O (configuration not stated)	-
CN(C)/C=C(\C#N)c1cccc(C(F)(F)F)c1	-
CCc1ccc(C2CC(c3cccc(C)c3)n3nc(N)nc3N2)cc1 (configuration not stated)	-
Cc1ccc(C(=O)CC(=O)c2ccc(Cl)cc2)c(O)c1	4.4
CCOC(=O)/C(C#N)=C(\N=C(/N)c1ccc(C(F)(F)F)cc1)Nc1ccc(Cl)cc1	-
O=c1cc(C(F)(F)F)nc(-c2ccccn2)[nH]1	-
O=C(/C(=C/c1ccccc1)[N+](=O)[O-])c1ccccc1OCc1ccccc1	-
SMILES	Dicer inh
C#CC(CC)(CC)NC(=O)Nc1cnccc1C(F)(F)F	-
Cc1ccc(SCc2ccccc2-c2nc3ccccc3[nH]2)cc1	-
COC(=O)/C=C(\Nc1ccsc1C(=O)OC)C(=O)OC	-
CCOC(=O)C1=C(C)NC2=C(C(=O)CC(C)(C)C2)C1c1ccc(C)s1 (configuration not stated)	-
CN(C)CCCNc1ncnc2c1sc1nc3c(cc12)COC(C)(C)C3	-
O=C1CC(c2ccccc2)CC(O)=C1C=Nc1ccc(Cl)cc1 (configuration not stated)	3
c1ccc(CN2CCC(N3CCN(C4CCCCC4)CC3)CC2)cc1	-
COc1ccc(NC(=O)CC(C)(C)CC(=O)O)cc1OC	-
Cc1nnc(SCC#CCOC(=O)c2ccc(Br)cc2)s1	-
COC(=O)c1cc2nc(-c3cccs3)cc(C(F)(F)F)n2n1	-
CN1NC(c2ccc(Cl)cc2)/C(=N\OC(=O)c2ccc(C(C)(C)C)s2)SC1=S (configuration not stated)	-
O=C1CC(c2ccc(Cl)cc2)c2cc3c(cc2N1)OCO3 (configuration not stated)	3.6
COc1ccc(C2=NN3C(C2)c2cc(OC)ccc2OC3c2cccnc2)cc1 (configuration not stated)	4.8
O=C1CCC(c2ccccc2)C(O)=C1C=Nc1ccc(Cl)cc1 (configuration not stated)	-
Cn1c2c(c(=O)[nH]c1=O)C(c1ccc(-c3ccccc3)cc1)C1=C(N2)c2ccccc2C1=O (configuration not stated)	4.6
Clc1ccc(CSc2ncnc3sc4c(c23)CCCC4)c(Cl)c1	-
CCNc1nc2ccc(Cl)cc2nc1NCC	4.63
Cc1cc(C)c2c(c1)-c1cc(C)nn1C(c1cccc(O)c1)N2 (configuration not stated)	-
CS/C(Nc1ccccc1)=C(/C#N)S(=O)(=O)c1ccc(C)cc1	-
O=C(Nc1nc(-c2ccc(F)c(F)c2)cs1)c1cccs1	-
COc1ccc(Br)cc1CN1CCN(Cc2ccc(SC)cc2)CC1	-
O=c1[nH]c(-c2ccccc2)nc(=S)[nH]1	-
Cc1ccc(-c2noc(CSc3nc(N)cc(=O)[nH]3)n2)cc1	-
CCCOc1ccc(C2C(C#N)=C(N)Oc3n[nH]c(-c4ccc5c(c4)OCO5)c32)cc1 (configuration not stated)	-
Cc1cc(C)c2c(n1)sc1c(=O)n(-c3cccc(Cl)c3)c(=O)[nH]c12	-
SMILES	Dicer inh
Cc1ccc(S(=O)(=O)NC(=O)NCCCNC(=O)OC(C)(C)C)cc1	-
C#CCNc1sc(C(C)=O)cc1[N+](=O)[O-]	-
Cn1c2ccccc2n2c(SCCOc3ccc(Cl)cc3)nnc12	-
CCCCCc1c(C)[nH]c(=S)[nH]c1=O	-
CN(C)/C=C/C=C1\N=C(c2ccccc2)OC1=O	-
O=C1CC(NCCc2ccc(Cl)cc2)C(=O)N1c1ccc(Br)cc1 (configuration not stated)	4.6
O=C(NCc1ccco1)c1cc2n(n1)C(C(F)(F)F)CC(c1ccc(Br)cc1)N2 (configuration not stated)	3.48
CCOC(=O)c1csc(N/N=C/c2ccccc2Cl)n1	-
COC(=O)C1=C(C)N=C2SCCC(=O)N2C1c1ccccc1Cl (configuration not stated)	-
Cc1cccc(C(=O)Nc2nc3ccc(C)cc3c(=O)[nH]2)c1	-
COc1ccc(-n2c(/C=C/c3cn(C)c4ccccc34)nc3ccccc3c2=O)cc1	-
O=c1c2cnn(-c3ccccc3)c2ncn1/N=C/c1ccc(Cl)cc1	-
COc1cc(C2OCC3(COC(C)=O)C(C)C=C(C)C2C3C)ccc1OC(C)=O (configuration not stated)	-
Cn1c2c(c(=O)[nH]c1=O)C(c1ccc(Br)cc1)C1=C(N2)c2ccccc2C1=O (configuration not stated)	-
CN(C)C=Nc1ccccc1Sc1nc2c(Cl)cc(Cl)cc2s1	-
Cc1cc(NC(=O)CSc2nnc3c4ccccc4n(C)c3n2)no1	-
COC(=O)C1=NOC2(CC(=O)N(c3ccc(F)cc3)C2=O)C1 (configuration not stated)	-
COc1ccc(-c2nnc(SCC(=O)OC(C)C)o2)cc1	3.09
COc1ccc2[nH]c(C(=O)O)cc2c1	-
O=C1c2ccccc2C(=O)N1CNc1ccccc1Oc1ccc(Cl)cc1Cl	-
CC(=Nc1ccc(Cl)cc1)c1ccsc1	-
COc1ccc(C(=O)Oc2cccc3cccnc23)cc1Cl	4.4
COc1cccc(NC(=O)Nc2ccc(Oc3c(Cl)cccc3Cl)nc2)c1	-
N#CC(=C1SCCCCS1)S(=O)(=O)c1ccc(Cl)cc1	-
COc1ccc(N2C(=O)CSC2c2ccc(Br)cc2)cc1 (configuration not stated)	-
CCOC(=O)c1cc(-c2nc(C(=O)NN)cs2)c(C)nc1C(F)(F)F	-
CCSc1cc(C(F)(F)F)nc2c(Br)c(C(C)(C)C)nn12	-
CN(C)/C=C/C=c1/c(=O)c2cccc3cccc1c32	3.7

Screening results: PubChem, Center for Chemical Genomics, University of Michigan
